According to the supplement of paper PMC8253809:

How the values were obtained:
Assay in all cases: growth inhibition (% activity, log2 RLU normalised to DMSO / staurosporine); higher = more growth inhibition
Conditions in all cases: 33 µM
DIPGX29 = tested on: DIPGX29 (H3.3 K27M diffuse intrinsic pontine glioma line)
In short: (§1)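 For each approved drug, the growth-inhibition value is the replicate median of per-plate normalised CellTiter-Glo data. Luminescence was log2-transformed and expressed as % activity between solvent and positive control wells. Drugs were applied in triplicate at a single final concentration of about 33 μM for 7 days at 37 °C, 5% CO2 to pHGG cell lines and H9-derived neural stem cells.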

DIPGX37 = tested on: DIPGX37 (H3.3 K27M diffuse intrinsic pontine glioma line)
In short: as §1

DIPGX7 = tested on: DIPGX7 (H3.3 K27M diffuse intrinsic pontine glioma line)
In short: as §1

DIPGX9 = tested on: DIPGX9 (diffuse intrinsic pontine glioma line)
In short: as §1

HGGX39 = tested on: HGGX39 (paediatric high-grade glioma line)
In short: as §1

HGGX6 = tested on: HGGX6 (H3.3 G34R paediatric high-grade glioma line)
In short: as §1

HNSC = tested on: HNSC
In short: as §1

SUDIPGIV = tested on: SUDIPGIV (diffuse intrinsic pontine glioma line)
In short: as §1

SUDIPGVI = tested on: SUDIPGVI (diffuse intrinsic pontine glioma line)
In short: as §1

SUDIPGXIII = tested on: SUDIPGXIII (diffuse intrinsic pontine glioma line)
In short: as §1

| Compound | growth inhibition (DIPGX29) [%] | growth inhibition (DIPGX37) [%] | growth inhibition (DIPGX7) [%] | growth inhibition (DIPGX9) [%] | growth inhibition (HGGX39) [%] | growth inhibition (HGGX6) [%] | growth inhibition (HNSC) [%] | growth inhibition (SUDIPGIV) [%] | growth inhibition (SUDIPGVI) [%] | growth inhibition (SUDIPGXIII) [%] |
| --- | --- | --- | --- | --- | --- | --- | --- | --- | --- | --- |
| CCC[S+]([O-])c1ccc2[nH]c(NC(=O)OC)nc2c1 (stereo not given) | 3.39 | 3.5 | 1.48 | 2.55 | 0.691 | 2.32 | 3.73 | 2.81 | -0.51 | 2.63 |
| CCCCOc1cc(C(=O)OCCN(CC)CC)ccc1N | 0.216 | -0.547 | 1.69 | 0.918 | 14.2 | 9.49 | -2.2 | 4.07 | -0.0266 | 2.42 |
| Cc1cc(-n2c(=O)[nH]c(=O)n(C)c2=O)ccc1Oc1ccc(SC(F)(F)F)cc1 | 1.92 | 4.99 | 3.64 | 1.95 | 4.82 | 2.18 | 5.28 | 2.64 | 4.98 | -0.649 |
| Cc1ccc(C(=O)C(C)CN2CCCCC2)cc1 (stereo not given) | 0.542 | 0.69 | 0.522 | 0.564 | 1.58 | 2.83 | -0.193 | -0.938 | -0.166 | 0.909 |
| NC[C@@H]1O[C@H](O[C@H]2[C@@H](O)[C@H](O[C@@H]3[C@@H](O)[C@H](N)C[C@H](N)[C@H]3O[C@H]3O[C@H](CO)[C@@H](O)[C@H](O)[C@H]3N)O[C@@H]2CO)[C@H](N)[C@@H](O)[C@@H]1O | 0.301 | 2.89 | 0.972 | 0.973 | 1.1 | 1.84 | -2.1 | -0.26 | 0.401 | 0.0349 |
| CCCCCCCCOc1ccccc1C(=O)Nc1ccc(C(=O)OCC[N+](C)(CC)CC)cc1 | 1.1 | -1.75 | 3.53 | 2.15 | 53.7 | 10.8 | 1.89 | 4.07 | -1.27 | 2.78 |
| Cc1c(N(C)C)c(=O)n(-c2ccccc2)n1C | -0.911 | -0.00267 | 0.576 | -1.42 | 2.61 | -1.31 | -0.0115 | -1.34 | -0.66 | 0.298 |
| Nc1nc(NC2CC2)c2ncn([C@H]3C=C[C@@H](CO)C3)c2n1 | 1.7 | 3.27 | 1.17 | 1.56 | 3.46 | 3.46 | 0.755 | 2.42 | 3.29 | 0.173 |
| CCOc1nc2cccc(C(=O)O)c2n1Cc1ccc(-c2ccccc2-c2nnn[nH]2)cc1 | 0.354 | -0.496 | 0.489 | -0.089 | 0.622 | 1.65 | 1.93 | -0.153 | 0.98 | -0.345 |
| CC(=O)OCC(=O)[C@@]12OC(C)(C)O[C@@H]1C[C@H]1[C@@H]3C[C@H](F)C4=CC(=O)C=C[C@]4(C)[C@@]3(F)[C@@H](O)C[C@@]12C | 0.7 | 2.1 | -1.12 | 3.42 | 2.3 | -0.607 | 5.54 | -2.88 | 0.11 | 2.76 |
| N[C@@H]1CCCCN(c2c(F)cc3c(=O)c(C(=O)O)cn(C4CC4)c3c2Cl)C1 | -3.25 | -0.479 | -2 | -1.55 | -1.72 | -3.25 | -0.931 | -3.46 | -2.21 | -0.978 |
| CCCOc1ccc2[nH]c(NC(=O)OC)nc2c1 | 6.12 | 5.82 | 6.31 | 9.95 | 7.33 | 9.96 | 66.6 | 11.4 | -1.9 | 3.23 |
| O=C(O)CCCC[C@@H]1SC[C@@H]2NC(=O)N[C@@H]21 | 0.444 | 0.747 | 0.534 | 1.28 | 2.04 | 2.52 | -1.69 | 1.07 | 1.25 | 0.684 |
| CCC(CC)[C@H](NC(C)=O)[C@@H]1[C@H](O)[C@@H](C(=O)O)C[C@H]1NC(=N)N | -0.417 | -0.255 | -0.771 | -0.84 | -1.05 | -1.09 | -1.8 | -0.387 | -0.749 | 2.27 |
| NCCS(=O)(=O)O | 0.304 | 1.36 | 0.217 | 0.788 | 0.579 | 1.43 | -2.23 | -0.945 | 0.882 | -0.421 |
| CC(C)c1nc(CN(C)C(=O)N[C@@H](CCN2CCOCC2)C(=O)N[C@H](CC[C@H](Cc2ccccc2)NC(=O)OCc2cncs2)Cc2ccccc2)cs1 | 3.78 | 0.997 | 0.492 | 2.24 | 2.07 | 1.63 | 1.95 | -0.101 | 3.61 | -0.613 |
| CCCCCCCCCCCCCCCC[N+](C)(C)CCN(Cc1ccc(OC)cc1)c1ncccn1 | 59.2 | 55.6 | 57.6 | 55.3 | 59.2 | 62 | 57.8 | 57.6 | 56.7 | 42.9 |
| CC[C@H](C)C(=O)O[C@H]1C[C@H](O)C=C2C=C[C@H](C)[C@H](CC[C@@H](O)C[C@@H](O)CC(=O)O)[C@H]21 | 1.52 | -5.39 | 5.32 | 1.14 | 8.71 | 5.23 | 17.3 | 1.99 | -4.73 | 2.62 |
| NC(=O)c1cn(Cc2c(F)cccc2F)nn1 | -1.15 | -0.27 | -2 | -1.13 | -1.24 | -1.04 | -2.69 | -1.85 | -0.117 | 0.834 |
| Cc1ncc([N+](=O)[O-])n1CCO | -0.678 | -1.76 | -1.15 | 0.881 | 1.6 | -4.16 | 22.3 | 0.605 | 0.0318 | -3.67 |
| CCCCCCCCCCCC[N+](C)(C)CCOc1ccccc1 | 59 | 58.8 | 53.9 | 57.2 | 62.1 | 56.8 | 55.6 | 55.7 | 63.2 | 70.1 |
